Shown are actives, neighbours in structure and some others; about 3.3% of the full set was active somewhere.
Wnt bcat act – activates Wnt/beta-catenin signaling in a reporter cell assay; 300,000 compounds, 1.2% hits; activation, % at 9.35 µM; activator, plate reader; AID 743398; in the data active means activation above about 30%, passing the limit was not always enough; inconclusive means no clear call, values can overlap the other calls;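 further: 0% = neutral control wells and 100% = positive control wells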
MITF act – activators of MITF-driven TRPM1 promoter activity in SK-MEL-5 cells | SK-MEL-5 TRPM1-promoter luciferase, 24 h; % of positive control, neutral wells = 0 | activation, % at 12.5 µM | 300,000 compounds, 0.75% hits | AID 588334;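 active means mean activation of at least 80% with every replicate also reaching 80%; inconclusive means mean reaches 80% but some replicate falls short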;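 further: 0% = neutral control wells and 100% = parthenolide positive control wells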
C2C12 statin – protects C2C12 myotubes from simvastatin toxicity; ATP luminescence, 48 h; scaled: DMSO 0, geranylgeraniol control 100; rescue of ATP level, % at 7.49 µM; 330,000 compounds, 0.78% hits; AID 602340;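 active means mean ATP rescue above about 67%, or every replicate alone reaching that limit, limit read from the data, passing the limit was not always enough; inconclusive means no clear call, values can overlap the other calls; inactive means mean under the limit and some replicate under it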;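 further: myotubes were challenged with 10 µM simvastatin during compound exposure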
GAA850 FXN act – activators of GAA850 frataxin (FXN) promoter. HEK293 lucGAA850 FXN promoter luciferase reporter, 24 h; percent of 10 µM SAHA response. activation, % at 6 µM. 360,000 compounds, 0.56% hits;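 active means activation above the average of all compounds screened plus 3 SD, cutoff fixed separately per campaign, cut at about 7.5% in these data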;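 further: 0% = DMSO wells and 100% = 10 µM SAHA wells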
esBAF inh – blocks esBAF chromatin remodeling in mouse ES cells; Bmi1-luciferase knock-in reporter, 24 h; 100% = twice the neutral-well signal; reporter increase, % at 12.5 µM; 350,000 compounds, 2% hits; AID 602393; in the data active means activation above about 40%; inconclusive means no clear call, values can overlap the other calls;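 further: 0% = median of the plate's neutral control wells and 100% = double that signal; a rise in the Bmi1 reporter signal indicates esBAF inhibition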
GAA30 FXN cntr – activates GAA30 frataxin promoter, counter-screen for GAA850 activators; shares compounds with GAA850 FXN act; HEK293 lucGAA30 FXN promoter luciferase, 24 h; DMSO = 0%, 5 µM ipriflavone = 100%; activation, % at 6 µM; 1,900 compounds, 66% hits;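 active means mean activation above the mean of solvent-only control wells plus 3 SD, cut at about 22% in these data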;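 further: counterscreen of GAA850 promoter hits where activity marks nonselective or luminescence artifacts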
FXN GAA850 conf – GAA850 FXN promoter activation confirmation; shares compounds with GAA850 FXN act; HEK293 lucGAA850 FXN promoter luciferase reporter, 24 h; 100% = activation by SAHA; activation, % at 6 µM; 1,900 compounds, 86% hits;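 active means mean activation above a set limit taken from the primary screen, cut at about 8% in these data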;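 further: 0% = DMSO wells and 100% = 10 µM SAHA wells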
* hit, by the source's call.

Screening c1csc(CSc2nc3ccccc3s2)c1 returned MITF act 98*, GAA850 FXN act 7.7*, GAA30 FXN cntr 122* and FXN GAA850 conf 39*.
Screening O=C(C[C@H]1C=C[C@H](NC(=O)Nc2ccc3c(c2)OCO3)[C@@H](CO)O1)NCc1ccc(F)cc1 returned C2C12 statin -13 and esBAF inh -5.
For Cc1cn(CCC(=O)Nc2ccccc2N2CCOCC2)c2ccccc12 the results were Wnt bcat act -2 and GAA850 FXN act 4.
Cc1nnc(SCC(=O)c2cc(C)n(-c3ccc4c(c3)OCO4)c2C)s1 was read as Wnt bcat act 12, MITF act 25, C2C12 statin -20, GAA850 FXN act 11*, esBAF inh 70*, GAA30 FXN cntr 66* and FXN GAA850 conf 26*.
For Nc1c(Cl)ncnc1N/N=C/c1ccnc2ccccc12 the results were Wnt bcat act 8, MITF act 57, C2C12 statin 16, GAA850 FXN act 4 and esBAF inh 23.
Screening C=CCn1c(O)c(N=Nc2ccccc2O)c2ccccc21 returned Wnt bcat act 3, MITF act -5, C2C12 statin 14, GAA850 FXN act 1 and esBAF inh -1.
For Cc1[nH]nc(N)c1N=Nc1ccc(Br)cc1 the results were Wnt bcat act 8.
`N#Cc1cc(Oc2cccc3cccnc23)c(-n2nnc3ccccc32)cc1C#N` gave Wnt bcat act 4, MITF act -21, GAA850 FXN act 7.7*, GAA30 FXN cntr -1 and FXN GAA850 conf 15*.
Screening O=C1[C@H](Cc2ccccc2)NCC=CC[C@H](c2ccco2)N1Cc1ccccc1 returned Wnt bcat act -3, MITF act 13, C2C12 statin 1, GAA850 FXN act 11*, esBAF inh -5, GAA30 FXN cntr 5 and FXN GAA850 conf 7.
`CCN1CCN(C(=O)c2oc(=O)c3ccccc3c2-c2ccc(C)cc2)CC1` gave Wnt bcat act -1, MITF act 3, C2C12 statin -1, GAA850 FXN act 15*, esBAF inh -4, GAA30 FXN cntr 7 and FXN GAA850 conf 3.
`Clc1ccc(/C=N/Nc2ncnc3nc[nH]c23)cc1` gave Wnt bcat act 0, MITF act 187*, C2C12 statin 13, GAA850 FXN act 9.8*, esBAF inh 11, GAA30 FXN cntr 110* and FXN GAA850 conf 50*.
`C[C@H](NC(=O)C[C@H]1C=C[C@H](NC(=O)C2CCOCC2)[C@H](CO)O1)c1ccccc1` gave C2C12 statin -1 and esBAF inh -2.
`C[C@@H]1CCCCO[C@@H](CN(C)S(C)(=O)=O)[C@@H](C)CN([C@@H](C)CO)C(=O)c2cc(N(C)C)ccc2O1` gave C2C12 statin -16 and esBAF inh 5.
Cc1ccc(Nc2nc(CSc3nnc(-c4ccccc4C)n3C)cs2)cc1 was read as Wnt bcat act 13, MITF act 63 and GAA850 FXN act 2.
Cn1c2ccccc2c(=O)c2cc(NCCCN3CCOCC3)ccc21 was read as Wnt bcat act 25, MITF act 55, C2C12 statin -14, GAA850 FXN act 17*, esBAF inh 33, GAA30 FXN cntr 143* and FXN GAA850 conf 58*.

From PubChem
